Source: PubChem BioAssay AID933 (National Center for Advancing Translational Sciences (NCATS), 2007)
Several values for one entry are separate records, joined by “and”; a condition that tells them apart may be missing. Equal values may be shown once. Results filed as inconclusive are left out. Activity calls are given as the source filed them. Calls come from the whole dose curve; as a rule, active = well fitted activation curve with a large enough effect in the signal ratio, with a control signal flat; inconclusive = small, poorly fitted or top-dose-only effect, or a change in a side signal; inactive = flat fitted curve, though single readings scatter; the % refers to the signal ratio.

The compounds below were run against Thyrotropin receptor (Homo sapiens) (UniProt P16473) (assay: Secondary Concentration-Response Assay for Agonists of the Thyroid Stimulating Hormone Receptor: HTRF Activity Detection). Conditions: HEK293-TSHR cells, cAMP HTRF ratio, 30 min; series mostly up to 91.7 µM; activation: at the top concentration.
Source text: NIH Chemical Genomics Center [NCGC]
NIH Molecular Libraries Screening Centers Network [MLSCN]
PI Name: Dr. Marvin Gershengorn, NIH
Confirmation of Thyroid Stimulating Hormone Receptor Agonists
TSH is an alpha/beta heterodimeric glycoprotein hormone secreted from the anterior pituitary gland which belongs to the glycoprotein hormone family. The actions of TSH are mediated by a seven-transmembrane receptor, which upon TSH binding couples preferentially to the G-alpha (s) protein (Gs), resulting in activation of adenylate cyclase and increase in cyclic adenosine 3', 5' monophosphate (cAMP). The TSH receptor (THSR) is mainly expressed in thyroid follicular cells and regulates their growth and function. Recombinant TSH is used to activate TSHR in patients with thyroid cancer receiving thyroid hormone suppression therapy and to screen for residual tumor after surgery, but it is expensive and must be administered intramuscularly. An orally active small molecule TSHR agonist would serve as an invaluable research tool for studying TSHR pharmacology and physiology, and would have multiple advantages in therapeutic settings. However, no selective small molecule agonist of the TSH receptor exists, and no small molecule screen for TSHR agonists has ever been reported.
A confirmatory assay of putative TSHR agonists was conducted on a different TSHR transfected HEK 293 cell line, using an orthogonal detection technology to measure cAMP stimulation: antibody-based Homogeneous Time Resolved Fluorescence (HTRF).
NCGC Assay Protocol Summary:
Homogeneous Time Resolved Fluorescence (HTRF) cAMP Assay. HEK 293 cells stably transfected with a vector containing the TSHR and maintained under hygromycin selection were obtained from the laboratory of Dr. Marvin Gershengorn. Compounds were assayed using a HTRF cAMP detection kit (Cisbio) on the TSHR transfected cell line. Briefly, 750 cells were plated in 2.5 ul/well of complete media (DMEM containing 10 % FCS, and 100 uM RO 20-1724) in 1536 well solid bottom white plates and 23 nl/well compound in DMSO solution or controls was added. Following 30 minute incubation at room temperature, 2.5 ul/well of labeled d2 cAMP and 2.5 ul/well of anti-cAMP antibody (both diluted 1:20 in lysis buffer) were added to each well using a flying reagent dispenser (Aurora Discovery, San Diego) . Plates were measured using the Envision plate reader (PerkinElmer, Boston, MA) with excitation at 330 nm and emissions of 615 nm and 660 nm.
Keywords: Thyroid-stimulating hormone TSH, TSHR, TSHR agonist, quantitative high throughput screening, qHTS, HTS, probe identification, CNG, cAMP, cyclic nucleotide gated ion channel PubChem
Potency is the fitted concentration of half-maximal effect.
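Throughout, for activation: HEK 293 cells stably expressing human TSHR with RO 20-1724 phosphodiesterase inhibitor; % of control where 0% means no effect.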

Chain of Thyrotropin receptor (Homo sapiens) (P16473 whole entry, looked up): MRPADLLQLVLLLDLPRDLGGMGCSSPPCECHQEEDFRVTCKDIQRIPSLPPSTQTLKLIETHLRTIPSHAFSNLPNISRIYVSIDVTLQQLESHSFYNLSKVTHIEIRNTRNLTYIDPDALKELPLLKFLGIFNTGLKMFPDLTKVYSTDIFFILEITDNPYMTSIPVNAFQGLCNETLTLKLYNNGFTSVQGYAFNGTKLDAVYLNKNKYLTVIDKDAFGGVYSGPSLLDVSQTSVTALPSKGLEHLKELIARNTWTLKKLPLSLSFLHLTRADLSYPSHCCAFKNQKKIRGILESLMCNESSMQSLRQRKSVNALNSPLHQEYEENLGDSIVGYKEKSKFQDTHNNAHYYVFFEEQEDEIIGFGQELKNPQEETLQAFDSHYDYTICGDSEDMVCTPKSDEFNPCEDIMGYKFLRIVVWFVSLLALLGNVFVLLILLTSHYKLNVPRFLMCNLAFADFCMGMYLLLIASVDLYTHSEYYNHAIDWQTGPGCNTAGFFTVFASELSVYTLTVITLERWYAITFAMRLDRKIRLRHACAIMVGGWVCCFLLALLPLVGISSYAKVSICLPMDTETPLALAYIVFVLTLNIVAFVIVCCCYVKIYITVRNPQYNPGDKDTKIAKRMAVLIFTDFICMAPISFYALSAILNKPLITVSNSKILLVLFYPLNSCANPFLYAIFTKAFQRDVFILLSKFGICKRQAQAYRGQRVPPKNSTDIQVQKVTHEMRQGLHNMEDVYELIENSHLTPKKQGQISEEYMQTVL

activation, inactive:
COc1ccc(C2Nc3ccccc3C(=O)N2c2cccc3ccccc23)cc1COc1c(C)cccc1C (stereo not given) 1.6%
COc1ccc(C2Nc3ccccc3C(=O)N2c2ccc(Cl)cc2)cc1COc1ccc(NC(C)=O)cc1 (stereo not given) 8.76%
CCOc1ccc(S(=O)(=O)NCc2ccccc2Cl)cc1C(N)=O 1.35%
COc1ccc(C2Nc3ccccc3C(=O)N2Cc2ccccc2)cc1COc1ccc([N+](=O)[O-])c(C)c1 (stereo not given) 1.38%
COc1ccc(/C=N/NC(=O)c2ccn[nH]2)cc1COc1ccc(F)cc1 2.29%
O=C(c1cc(-c2cccs2)on1)N1CCCc2ccccc21 0.238% [at 0.00035 µM]
COc1ccc(C2Nc3ccccc3C(=O)N2Cc2ccco2)cc1COc1ccccc1 (stereo not given) 2.37%
COC(=O)CNC(=O)C12CC3(C)CC(C)(CC(C)(C3)C1)C2 0.274% [at 0.00035 µM]
COc1ccc(CN(Cc2ccccc2)C(=O)CN2CCN(C)CC2)cc1COc1ccc(NC(C)=O)cc1 8.23%
CCS(=O)(=O)N1CCN(C(C)CCc2ccccc2)CC1 (stereo not given) 0.972% [at 0.00035 µM]
CCOC(=O)COc1c(OC)cc(Cl)cc1C1Nc2ccccc2C(=O)N1c1ccccc1 (stereo not given) 0.286%
COc1ccc(C2Nc3ccccc3C(=O)N2c2ccc(C)cc2)cc1COc1ccccn1 (stereo not given) 2%
Cc1ccccc1NC(=O)CSc1nnc(-c2ccoc2C)n1CCc1ccccc1 -0.0378% [at 0.00035 µM]
COc1ccc(C2Nc3ccccc3C(=O)N2CCO)cc1COc1ccc(NC(C)=O)cc1 (stereo not given) 5.23%
COc1cc(C2Nc3ccccc3C(=O)N2Cc2ccco2)cc(OC)c1OC (stereo not given) 2.24%
O=C(COC(=O)C12CC3CC(CC(O)(C3)C1)C2)NCc1ccco1 2.65%
CC(=O)Nc1ccc(S(=O)(=O)N(C)c2ccccc2)cc1 -0.796% [at 0.00035 µM]
CC1(c2ccccn2)Nc2ccccc2-c2nc3ccccc3n21 (stereo not given) -0.34% [at 0.00035 µM]
O=C(CSc1nc2scc(-c3ccco3)c2c(=O)n1-c1ccccc1)N1CCOCC1 -0.79% [at 0.00035 µM]
O=C1c2ccccc2NC(c2ccc(Cl)cc2Cl)N1Cc1ccccc1 (stereo not given) 1.15%
COCCNC(=O)C(c1ccccc1)N(Cc1cccs1)C(=O)Cn1nnc2ccccc21 (stereo not given) -0.712% [at 0.00035 µM]
COc1ccc(C2=Nn3c(nnc3-c3ccccc3OC)SC2)cc1OC 7.27%
COc1ccc(C2Nc3ccccc3C(=O)N2Cc2ccccc2)cc1COc1ccc(C#N)cc1 (stereo not given) 11.2%
COc1ccc(C(=O)N(Cc2ccco2)Cc2cccs2)cc1 4.57%
COc1ccc(/C=N/O)cc1COc1ccc(NC(C)=O)cc1 0.871%
COc1cc(C2Nc3ccccc3C(=O)N2c2ccc3c(c2)OCCO3)ccc1OCC(C)C (stereo not given) 1%
COc1cccc(CN2C(=O)CN(C3CCCCC3)C(=O)C2c2ccc(F)cc2)c1 (stereo not given) 0.406% [at 0.00035 µM]
CCOC(=O)C1C(=O)Nc2nc(C)nn2C1c1ccccc1 (stereo not given) 2.16% [at 0.00035 µM]
COc1ccc(N2C(=O)c3ccccc3NC2c2ccc(OC)c(COc3ccccc3F)c2)cc1 (stereo not given) 1.29%
Cc1occc1-c1nnc(SCC(=O)NCc2ccco2)n1CC(C)C 0.131% [at 0.00035 µM]
COc1ccc(C2Nc3ccccc3C(=O)N2Cc2ccco2)cc1COc1ccc(F)cc1 (stereo not given) 0.829%
COc1ccc(C2Nc3ccccc3C(=O)N2Cc2ccccc2)cc1COc1cccc(C(F)(F)F)c1 (stereo not given) 6.58%
COc1ccc2c(c1OC)C(=O)N1c3ccccc3C(=O)N(Cc3ccco3)C21 (stereo not given) 18.7%

Potency, inactive:
COc1ccc(N2C(=O)c3ccccc3NC2c2ccc(OC)c(COc3ccccn3)c2)cc1 (stereo not given)
COc1ccc(C2Nc3ccccc3C(=O)N2Cc2ccco2)cc1 (stereo not given)

Potency, active:
COc1ccc(CN2C(=O)c3ccccc3NC2c2ccc(OC)c(COc3ccc(NC(C)=O)cc3)c2)cc1 (stereo not given) 3.16 µM
COc1ccc(CN(Cc2ccccc2)C(=O)c2ccco2)cc1COc1ccc(NC(C)=O)cc1 15.8 µM
COc1ccc(CN(Cc2ccccc2)C(=O)c2ccccc2N)cc1COc1ccc(NC(C)=O)cc1 25.1 µM
COc1ccc(C2Nc3ccccc3C(=O)N2Cc2ccccc2)cc1COc1ccc(NC(C)=O)cc1 (stereo not given) 7.08 µM and 3.55 µM
COc1ccc(C2Cc3ccccc3C(=O)N2Cc2ccccc2)cc1COc1ccc(NC(C)=O)cc1 (stereo not given) 10 µM
